Activity change, negative = inhibition data for 40 molecules are collected here from PubChem BioAssay (NCATS).

Records with an inconclusive call do not appear. Active and inactive are the calls of the source. Calls follow the shape of the full dose curve. Peptide text beside a SMILES is read from it.
% is scaled to controls: 0 for no effect and ±100 for the full control effect.

The test can be described thus: qHTS Assay for Lipid Storage Modulators (AID 1519). As to conditions: Drosophila S3 cells, BODIPY lipid droplet/cell ratio, laser cytometry; at 57.5 µM (top of the series); cells loaded with oleic acid. Summed up:
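Cells seeded at 5,000 per well were treated with compounds over a concentration series and loaded with oleic acid (400 uM, as added). Lipid droplet fluorescence (488 nm excitation, 500-530 nm channel) was read by laser-scanning cytometry and normalized to 20 uM Triacsin C.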
`CC(C)C1COc2cc3oc(=O)ccc3cc2O1` (stereo not given): the activity change, negative = inhibition was 9.84% (inactive).

Regarding `NC(N)=NCCCC(NC(=O)C(N)Cc1ccc(O)cc1)C(=O)O` (stereo not given), the activity change, negative = inhibition is 5.19% (inactive).

As to `CC1CC[C@@]2(OC1)OC1CC3C4CC[C@@H]5CC(O)CC[C@@]5(C)C4CC[C@]3(C)C1C2C` (stereo not given in full), the activity change, negative = inhibition was 4.69% (inactive).

Regarding `COc1c2ccccc2nc2occc12`, the activity change, negative = inhibition is 9.64% (inactive).

For `COc1ccc2c(=O)c(CC(=O)O)coc2c1`, the activity change, negative = inhibition is 4.63% (inactive).

For `CC1(C)OC2C(CO)OC(n3cnc4c(=O)[nH]cnc43)C2O1` (stereo not given), the activity change, negative = inhibition was 1.95% (inactive).

For `CCOC(=O)CCCCCCCCCCCCC1C=CCC1` (stereo not given), the activity change, negative = inhibition is 1.66% (inactive).

For the molecule `OCc1ccccc1O[C@H]1OC(CO)C(O)C(O)C1O` (stereo not given in full), the activity change, negative = inhibition is 3.66% (inactive).

Take `COc1ccc(/C=C/c2cc(O)cc(O[C@H]3OC(CO)C(O)C(O)C3O)c2)cc1` (stereo not given in full): the activity change, negative = inhibition was 8.33% (inactive).

As to `COc1c(O)cccc1O`, the activity change, negative = inhibition was 5.35% (inactive).

With `Nc1ncnc2[nH]c(=O)[nH]c12`, the activity change, negative = inhibition is 4.6% (inactive).

On to `NCC1CCCCC1CC(=O)O` (stereo not given), for which the activity change, negative = inhibition is 5.88% (inactive).

`C#CCCCCCCCCCCCC(=O)CC(O)COC(C)=O` (stereo not given): the activity change, negative = inhibition was 3.5% (inactive).

Take `CCN1CCN(C(=O)NC(C(=O)NC2C(=O)N3C2SC(C)(C)C3C(=O)O)c2ccccc2)C(=O)C1=O` (stereo not given): the activity change, negative = inhibition is 7.43% (inactive).

As to `CC(=O)N1CCCC1C(=O)O` (stereo not given), the activity change, negative = inhibition was 7.19% (inactive).

Turning to `COc1c(O)cc2c(c1O)C1OC(CO)C(O)[C@H](O)[C@H]1OC2=O` (stereo not given in full), the activity change, negative = inhibition is 6.03% (inactive).

Regarding `CC(C)CCCC(C)C1CCC2C3CC[C@H]4CC(=O)CC[C@@]4(C)C3CC[C@@]12C` (stereo not given in full), the activity change, negative = inhibition was 1.96% (inactive).

In the case of `COc1cc(/C=C/C(=O)O)cc(OC)c1OC`, the activity change, negative = inhibition was 3.87% (inactive).

For the molecule `CC(=O)NC(CC(=O)O)C(=O)NC(CCC(=O)O)C(=O)O` (stereo not drawn) (Ac-Asp-Glu-OH; configuration not given here), the activity change, negative = inhibition is 4.52% (inactive).

Consider `CC1(C)OC2C[C@](O)(C(N)=O)C[C@H](O)[C@H]2O1` (stereo not given in full), for which the activity change, negative = inhibition is 3.65% (inactive).

On to `O=c1[nH]c(Cl)nc2c1ncn2C1OC(CO)C(O)C1O` (stereo not given), for which the activity change, negative = inhibition is 5.69% (inactive).

For `Nc1nc2c(ncn2C2OC(CO)CC2O)c(=O)[nH]1` (stereo not given), the activity change, negative = inhibition is 6.37% (inactive).

On to `CS(=O)(=O)c1ccc(C(O)C(CO)NC(=O)C(Cl)Cl)cc1` (stereo not given), for which the activity change, negative = inhibition is 6.29% (inactive).

For the molecule `CC1(C)CC2C1CC[C@]1(C)CCC3C(C(=O)O)CC(=O)O[C@]32C1` (stereo not given in full), the activity change, negative = inhibition is 3.56% (inactive).

For `CC(=O)Oc1ccc2c(c1OC(C)=O)OCC1(O)Cc3c(cc(OC(C)=O)c(OC(C)=O)c3OC(C)=O)C21` (stereo not given), the activity change, negative = inhibition is 0.943% (inactive).

Turning to `CC1=CC2C(C(C)C)CCC(C)(O)C2CC1` (stereo not given), the activity change, negative = inhibition was -0.741% (inactive).

As to `O=C(/C=C/C(=O)Oc1ccccc1C(=O)O)Oc1ccccc1C(=O)O`, the activity change, negative = inhibition was 7.98% (inactive).

As for `COc1ccc(-c2oc3c(CC=C(C)C)c(O[C@H]4OC(CO)C(O)C(O)C4O)cc(O)c3c(=O)c2O[C@@H]2OC(C)C(O)C(O)C2O)cc1` (stereo not given in full), the activity change, negative = inhibition was 3.91% (inactive).

On to `C=C1CCC(O)C/C1=C/C=C1\CCC[C@@]2(C)C(C(C)/C=C/C(C)C(C)C)CC[C@@H]12` (stereo not given in full), for which the activity change, negative = inhibition was 14.3% (inactive).

Turning to `CC1O[C@@H](Oc2c(-c3ccc(O)c(O)c3)oc3cc(O)cc(O)c3c2=O)C(O)C(O)C1O` (stereo not given in full), the activity change, negative = inhibition is 10.2% (inactive).

As to `CCOc1ccc(C(=O)c2ccc(O)c(O)c2O)cc1`, the activity change, negative = inhibition was 4.84% (inactive).

Regarding `CC(C)CC(NC(=O)CN)C(=O)NC(Cc1ccccc1)C(=O)O` (stereo not drawn) (H-Gly-Leu-Phe-OH; configuration not given here), the activity change, negative = inhibition is 6.28% (inactive).

As for `CC(=O)Oc1ccc2c(c1)CCC1C2CC[C@]2(C)C(=O)CCC12` (stereo not given in full), the activity change, negative = inhibition is -6.33% (inactive).

On to `O=C(O)c1ccc2c(c1)OCO2`, for which the activity change, negative = inhibition is 6.55% (inactive).

As for `CC(=O)OC1CC[C@@]2(C)C3=CC(=O)[C@]4(C)C(CC5OC6(OCC(C)CC6Br)C(C)C54)C3CC[C@H]2C1` (stereo not given in full), the activity change, negative = inhibition is -8.55% (inactive).

With `CC(=O)OC1CC[C@@]2(C)C(CC[C@@]3(C)C2CC=C2C4CC(C)(C)CC[C@]4(C(=O)O)CC[C@@]23C)C1(C)C` (stereo not given in full), the activity change, negative = inhibition was 9.65% (inactive).

For `CC(=O)O[C@@]1(C(C)=O)CCC2C3C=C(Cl)C4=CC(=O)C5CC5[C@@]4(C)C3CC[C@]21C` (stereo not given in full), the activity change, negative = inhibition is 2.54% (inactive).

Turning to `CC1CC[C@@]2(OC1)OC1CC3C4CC[C@H]5CC(O)CC[C@@]5(C)C4CC[C@]3(C)C1C2C` (stereo not given in full), the activity change, negative = inhibition was 2.03% (inactive).

Take `COc1ccc(-c2coc3c(OC)c(OC)cc(OC)c3c2=O)cc1`: the activity change, negative = inhibition is 12.7% (inactive).

For the molecule `O=c1[nH]cnc2c1nc(Cl)n2C1OC(CO)C(O)C1O` (stereo not given), the activity change, negative = inhibition is 3.67% (inactive).
